# Laboratory results published in the supplement of paper PMC6555819.
# How the values were obtained:
# Test in all cases: PBM binding z-score (relative to random genomic background probes); higher = stronger binding; sequences stand for … in GC…GCGATTGACAGCGTAGAATGAAGG
# [1] = test system: PPARg:RXRa DBDmut IVT, anti-RXR (DBD mutation: RXRa K156A/R161A, NR concentration 270 nM, RXRa partner concentration 90 nM)
# Outline: (§1)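 Random background probes are the reference for binding z-scores. These scores derive from regression-normalized fluorescence on custom Agilent 4×180K protein-binding microarrays incubated 1 h with ligand-free nuclear receptor dimers. Binding was detected with antibodies against each partner (one per run).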
# [2] = test system: PPARg:RXRa IVT, anti-PPARg (NR concentration 270 nM, RXRa partner concentration 90 nM)
# Outline: as §1
# [3] = test system: PPARg DBDmut:RXRa IVT, anti-PPARg (DBD mutation: PPARg1 K132A/R137A, NR concentration 270 nM, RXRa partner concentration 90 nM)
# Outline: as §1
# [4] = test system: PPARg DBDmut IVT, anti-PPARg (DBD mutation: PPARg1 K132A/R137A, NR concentration 270 nM)
# Outline: as §1
# [5] = test system: PPARg homodimer (NR concentration 180 nM)
# Outline: as §1
# [6] = test system: PXR:RXRa (NR concentration 270 nM, RXRa partner concentration 90 nM)
# Outline: as §1
# [7] = test system: PXR homodimer (NR concentration 270 nM)
# Outline: as §1
# [8] = test system: RARa:RXR (NR concentration 270 nM, RXRa partner concentration 90 nM)
# Outline: as §1
# [9] = test system: RARa homodimer (NR concentration 270 nM)
# Outline: as §1
# [10] = test system: RARb:RXRa (NR concentration 270 nM, RXRa partner concentration 90 nM)
# Outline: as §1
Sequence,PBM binding z-score [1],PBM binding z-score [2],PBM binding z-score [3],PBM binding z-score [4],PBM binding z-score [5],PBM binding z-score [6],PBM binding z-score [7],PBM binding z-score [8],PBM binding z-score [9],PBM binding z-score [10]
CCTAGCAGGCCAGGCTCACTCAAGCATTTCGCTT,0.917,-0.38,-2.2,-2.12,-1.28,-0.919,-0.688,-1.09,-0.856,-0.239
CCTACTAGGCCAAAGGTCATTGATTCCAATGCTC,6.51,7.41,1.46,1.49,3.89,5.56,2.25,6.39,2.46,4.79
CCGACTGGGGCAAAGGTAACCATACTCAGTACGA,4.95,5.05,-0.085,-0.917,0.706,0.067,-0.401,1.14,-0.0329,0.906
GCTAGCAGGCCATTTGGGTCACTCAATGACGGGC,1.95,2.3,-1.31,-1.12,-0.589,0.628,0.0652,0.69,-0.931,1.63
CGTCCAAGGTCAGAGATGTCAGTGAATGCCGAGT,2.09,2.19,-0.242,-0.744,0.984,2.43,1,2.65,0.429,4.54
TAGTCTAGGTCAGATCGGGCCAGTATACGCTATA,4.19,4.5,1.78,1.67,1.18,1.33,-0.0787,1.54,-0.273,3.25
CCAGACAGGTGAGAGGGTAACTCAGCCTCGATTA,0.762,1.58,-0.651,-0.852,0.818,-0.0811,-0.117,0.443,0.0595,0.951
TAGCCTAGGTCATTGGGCCCGTATAGTACGCATC,1.78,3.02,0.545,-0.654,0.54,1.75,0.165,2,-0.326,3.74
TCTATTAGTTGAAGGACAACCGACGAGTCCGTTT,2.84,0.286,0.961,1.19,1.31,1,1.09,0.65,1.51,0.981
CCTATTAGTTGACCATAAGGGCTACCGAAGCTCG,0.457,0.104,0.267,0.311,1.99,0.0462,0.632,0.373,1.97,0.623
ATCGAAAGGTCGGGGTGAGTATAGAGAAAGGGAA,1.56,2.45,1.09,2.25,1.98,2.77,1.39,3.03,1.53,3.83
TCTTGTCGATCAAGCAGGTTAAGAAAGCCTGAGT,0.974,0.231,-0.395,0.403,-0.519,0.505,-0.0537,0.33,-0.429,0.222
CGTCCAAGGTTAATGCTAGGTCAGTGAAAGCATT,1.24,1.56,0.173,-0.333,1.1,1.81,0.209,2.86,-0.141,2.83
GATACAGGGTCAGCTAGAGGCAAGAGTATGGAAA,0.7,2.39,-0.415,-0.265,0.979,2.1,-0.207,2.8,0.136,3.97
TCATATAGGTAAACAGGTGAAAGCCCGTAAGTTA,4.79,4.53,1.26,0.658,0.824,0.744,0.0524,1.07,1.58,0.738
CCTCGGAGGACAGAAGGTCAGAGCTGTCCGCTTT,0.195,-0.199,-1.36,-1.28,1.06,1.35,-0.13,1.93,0.441,2.89
TCGAGTAGGTTACCAATGAGGCATTCAGCTTTCT,3.32,2.35,0.0818,-0.605,-0.815,-0.0047,-0.892,0.302,-1.06,0.723
ATCTCTAGGTAACAAGTTCAGTAAAAGAGAGGAC,3.06,3.22,1.24,1.1,1.34,1.67,1.66,1.57,1.54,1.78
TCTACTAGTTGAAGGGCAACCGACGAGTCCGTTT,1.69,0.294,0.093,-0.701,0.312,0.458,0.108,0.275,-0.569,1.27

Sequence,PBM binding z-score [1],PBM binding z-score [2],PBM binding z-score [3],PBM binding z-score [4],PBM binding z-score [5],PBM binding z-score [6],PBM binding z-score [7],PBM binding z-score [8],PBM binding z-score [9],PBM binding z-score [10]
TCTTGTAGATCAACAGGAGGTTGAGAAAGATCGA,1.36,0.267,0.852,-0.116,-0.716,0.0835,-0.557,0.0993,-0.378,-0.147
CCTACTGGCCCAAAGGTCATTGATTCCAATGCTC,0.578,3.61,-0.204,-0.16,2.07,5,0.894,4.8,1.12,4.44
TCATATAGGTAACAGGTGAAAGTCGGTGTGGTAA,5.02,4.81,0.985,1.02,1.4,0.896,0.535,0.876,1.18,1
AGAATGAGGTTATTAAGAGCAGGGAATTGCGGTC,2.93,2.39,0.24,-0.178,0.998,1.08,0.932,1.42,0.134,1.47
CCTCTGAGGACAGAAGGTCAGAGCTGTCCGCTTT,0.612,0.36,-0.397,-1.71,1.53,1.95,-0.313,2.59,-0.25,3.44
ATCTCGAGGTAACAAGTTCAGTGAAAGAGAGGAC,0.257,1.41,0.523,1.06,0.56,1.74,1.63,1.3,0.416,1.73
CCAGACAGGTGAGAAGGTAACGCAGCCTCGATTA,1.37,0.83,-0.151,-0.199,0.904,0.0317,0.012,0.312,0.438,0.806
TCTTGTAGATCAGCAGGTTAAAAAAGCTGGCCAA,1.58,0.467,-0.542,0.0495,0.159,0.148,-0.197,0.613,-0.11,0.0554
CGTCAAAGTTCAACTAAGGTAACGGAAAGCACGC,0.353,2.18,0.489,0.064,3.4,5.37,3.68,3.89,1.31,5.45
ATATCTAGGTTAGCTGGGGTCATTCAGACTAGGC,6.63,6.38,2.02,2.45,2.3,6.2,4.27,5.11,1.57,3.18
TCTAGCAGGCCAGGGGGTCACTCAAGAGGTACGG,1.72,3.02,2.08,1.84,2.2,4.43,0.579,5.03,0.104,3.16
TCTGCTAGGTCAACGACGGTCAGCTAATCTGCTA,3.89,3.94,0.0425,0.346,0.772,2.08,-0.714,2.4,-1.12,4.13
TCTTGTAGATCAAAGGTTGAGAAAGCCGAAGCCT,2.32,2.51,0.407,-0.0322,-0.0761,0.618,-0.464,1.05,-0.393,0.592
ATATGTAGGTTACATCCGGGTCATTAAGGCTATG,7.73,7.28,1.96,2.14,1.78,3.52,4.13,3.18,0.456,2.36
CCTACTGGGGCAAGGTCATTGATCAGTCAAAGCA,4.91,5.97,1.59,0.39,4.67,3.88,1.04,4.17,0.391,3.5
TCTTGTAGATCAAAGGTTAAGAGAGCCGAAGCCT,1.9,3.87,0.236,-0.197,0.759,1.87,-0.162,3.06,0.341,1.9
TAGCCTAGGTCAGATCGAGCCAGTATACGCTATA,0.497,1.39,-0.253,-0.42,-0.43,0.136,-0.429,0.664,-0.528,2.81
ACTAGTAGGCCAAGTTTGGGTCACTCAAACAAAG,5.38,4.97,0.793,0.699,0.944,0.935,-0.0858,1.74,-0.227,2.11
GCTCGGAAGACAAGGTCAGAGCTTTGTCCGTAGA,0.0129,0.063,-0.999,-2.1,0.392,1.41,-0.453,1.9,-0.69,2.58
